Drawing on PubChem BioAssay (NCI), this text covers growth for eight compounds.

Among the test systems are HCT-15 colon; HT29 colon; SNB-75 CNS; SNB-19 CNS; U251 CNS; PC-3 prostate; SK-MEL-5 melanoma; UACC-62 melanoma; LOX IMVI melanoma; SK-MEL-28 melanoma; SK-MEL-2 melanoma; EKVX NSCLC; SN12C renal; UO-31 renal; TK-10 renal; ACHN renal; CAKI-1 renal; A498 renal; CCRF-CEM leukemia; MOLT-4 leukemia.
Assay in all cases: NCI-60 one-dose screen, 48 h (100 = growth as untreated, 0 = no growth, -100 = all killed)
Details in all cases: 10 µM unless noted

The panel holds about 83,000 compounds, 20% with a hit somewhere; the sample as a whole holds those more often.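 48-hour exposure, single concentration, 96-well plates; percent growth endpoint where 0 means no net growth. Active: below 10.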 Unmarked numbers belong to inactive results. Calls of active or inactive are those of the source.

With `Nc1nc(-c2ccc(Cl)cc2)nc2c1sc(=S)n2-c1ccccc1`, the growth in the test with HCT-15 colon is 60.1%; in the test on HT29 colon, 47.9%; in the test on SNB-75 CNS, -30.5% (active); with SNB-19 CNS, 37.9%; with U251 CNS, 17.7%; in the test on PC-3 prostate it was 62.1%. Besides, the growth was 36.8% in the test with SK-MEL-5 melanoma; 46.9% in the test on UACC-62 melanoma; 29.4% in the test on LOX IMVI melanoma; 55.7% with SK-MEL-28 melanoma; 83.7% with SK-MEL-2 melanoma; 40.7% in the test on EKVX NSCLC. The growth in the test on SN12C renal is 53.2%; in the test with UO-31 renal, -38.4% (active); with TK-10 renal, 14.1%; in the test on ACHN renal, -4.93% (active); in the test on CAKI-1 renal it was 42.3%; in the test with A498 renal, 26.3%. The growth in the test on CCRF-CEM leukemia is 85.4%; in the test on MOLT-4 leukemia, 82.8%.

On to `CCCCn1c(=O)[nH]c(N)c([C@@H]2c3c([nH]c(=O)n(CCCC)c3=O)Oc3ccc4ccccc4c32)c1=O`, for which the growth in the test with HCT-15 colon is 6.62% (active); with HT29 colon, -44.2% (active); in the test with SNB-75 CNS, 87.1%; with SNB-19 CNS it was 64.2%; with U251 CNS it was -20.7% (active); with PC-3 prostate, 24.4%. The growth was 67% with SK-MEL-5 melanoma; 80.1% in the test on UACC-62 melanoma; -76.2% (active) in the test on LOX IMVI melanoma; 44% in the test with SK-MEL-28 melanoma; 89.2% in the test on SK-MEL-2 melanoma; 84.5% with EKVX NSCLC. For the same compound, the growth with SN12C renal was 81%; with UO-31 renal it was 3.72% (active); with TK-10 renal it was 73.7%; in the test on ACHN renal, 2.15% (active); with CAKI-1 renal, 51.5%; with A498 renal, 101%. In addition, the growth is -15.9% (active) in the test with CCRF-CEM leukemia and -8.45% (active) with MOLT-4 leukemia.

For the compound `COc1cc(NS(=O)(=O)c2ccc(-c3cnc(C4CC4)o3)cc2)ccc1F`, the growth in the test with HCT-15 colon is 20.9%; with HT29 colon, 2.64% (active); with SNB-75 CNS, -15.8% (active); in the test on SNB-19 CNS, 25.6%; in the test on U251 CNS, 22.1%; in the test on PC-3 prostate, 33.9%. Also, the growth in the test with SK-MEL-5 melanoma was 15.5%; with UACC-62 melanoma, 31.6%; with LOX IMVI melanoma, 35%; with SK-MEL-28 melanoma, 65.2%; in the test with SK-MEL-2 melanoma, 54.2%; with EKVX NSCLC it was 33%. In addition, the growth in the test with SN12C renal was 41.1%; in the test with UO-31 renal it was 37.1%; in the test on TK-10 renal it was 43.8%; in the test with ACHN renal, 37.3%; with CAKI-1 renal, 35.4%; in the test with A498 renal it was -6.34% (active). In addition, the growth in the test on CCRF-CEM leukemia was 19.5%; with MOLT-4 leukemia, 31.9%.

As to `O=C(Nc1cccc(-c2ccc(N3CCOCC3)nn2)c1)Nc1cccc(C(F)(F)F)c1`, the growth in the test with HCT-15 colon was 68.3%; in the test with HT29 colon it was 91.2%; with SNB-75 CNS it was 111%; in the test with SNB-19 CNS, 86.6%; in the test with U251 CNS it was 71.2%; in the test on PC-3 prostate it was 31.4%. Besides, the growth is 41.9% in the test with SK-MEL-5 melanoma; 43.2% in the test with UACC-62 melanoma; 70.2% with LOX IMVI melanoma; 88.7% in the test with SK-MEL-28 melanoma; 70% with SK-MEL-2 melanoma; 63.7% in the test on EKVX NSCLC. For the same compound, the growth in the test with SN12C renal is 66.6%; with UO-31 renal, 74.9%; in the test on TK-10 renal, 70.6%; in the test with ACHN renal it was 65.7%; in the test with CAKI-1 renal, 87.9%; in the test on A498 renal it was 80.3%. Also, the growth in the test with CCRF-CEM leukemia is 26%; with MOLT-4 leukemia, 22.9%.

As for `CC/C=C\C[C@H](O)C/C=C1/C(=O)C=C[C@@H]1C/C=C\CCCC(=O)N(C)C`, the growth with HCT-15 colon was -21.8% (active); in the test with HT29 colon it was -71.5% (active); with SNB-75 CNS, 72.2%; in the test on SNB-19 CNS it was 27.1%; with U251 CNS, -31% (active); in the test on PC-3 prostate, 2.37% (active). In addition, the growth was -88.6% (active) with SK-MEL-5 melanoma; -31.6% (active) with UACC-62 melanoma; -84.3% (active) with LOX IMVI melanoma; 21.5% in the test with SK-MEL-28 melanoma; 29% in the test with SK-MEL-2 melanoma; 22.9% in the test with EKVX NSCLC. The growth in the test with SN12C renal is -9.16% (active); in the test with UO-31 renal, -81.3% (active); in the test on TK-10 renal it was -6.21% (active); in the test with ACHN renal, -85% (active); in the test with CAKI-1 renal, -9.48% (active); in the test on A498 renal it was 50.2%. Also, the values for the growth in the test on CCRF-CEM leukemia and with MOLT-4 leukemia were 0.876% (active) and 6.69% (active), respectively.

In the case of `CC1(C)COB(OCC(C)(C)COB2OCC(C)(C)CO2)OC1`, the growth is 108% in the test on HCT-15 colon; 110% in the test with HT29 colon; 107% in the test with SNB-75 CNS; 110% with SNB-19 CNS; 98.2% in the test with U251 CNS; 94.2% with PC-3 prostate. The growth in the test with SK-MEL-5 melanoma was 93.2%; with UACC-62 melanoma, 106%; in the test with LOX IMVI melanoma it was 96%; in the test on SK-MEL-28 melanoma, 113%; with SK-MEL-2 melanoma, 113%; in the test on EKVX NSCLC it was 104%. In addition, the growth was 104% in the test with SN12C renal; 87.7% in the test with UO-31 renal; 102% in the test on TK-10 renal; 108% with ACHN renal; 102% in the test with CAKI-1 renal; 100% with A498 renal. The growth in the test with CCRF-CEM leukemia is 101%; in the test on MOLT-4 leukemia it was 108%.

For the compound `Nc1c(C(=O)Nc2ccccc2F)sc2nc3c(cc12)CCCC3`, the growth in the test on HCT-15 colon is 28.7%; in the test with HT29 colon, 11.3%; in the test on SNB-75 CNS, 37.5%; in the test on SNB-19 CNS it was 33.7%; with U251 CNS it was 26.7%; with PC-3 prostate, 27.7%. In addition, the growth with SK-MEL-5 melanoma was 15.5%; in the test with UACC-62 melanoma it was 26.7%; in the test with LOX IMVI melanoma it was 40.5%; in the test with SK-MEL-28 melanoma it was 73.7%; in the test with SK-MEL-2 melanoma, 43.7%; in the test on EKVX NSCLC, 41.2%. In addition, the growth in the test on SN12C renal is 40%; in the test with UO-31 renal it was 46.9%; with TK-10 renal, 60.9%; in the test with ACHN renal, 50.7%; in the test with CAKI-1 renal it was 57.4%; in the test with A498 renal, -0.37% (active). For the same compound, the figures for the growth in the test on CCRF-CEM leukemia and with MOLT-4 leukemia were 22.5% and 27%, respectively.

For `COc1cc2oc(-c3cccc(NC(=O)c4ccccc4)c3)cc(=O)c2c(OC)c1OC`, the growth in the test with HCT-15 colon is 65.2%; in the test on HT29 colon it was 77.1%; with SNB-75 CNS it was 77.4%; in the test on SNB-19 CNS, 91.4%; with U251 CNS, 83.7%; in the test with PC-3 prostate, 53.1%. The growth is 63.2% with SK-MEL-5 melanoma; 66.8% with UACC-62 melanoma; 61.7% in the test on LOX IMVI melanoma; 73.2% with SK-MEL-28 melanoma; 76.8% in the test on SK-MEL-2 melanoma; 103% with EKVX NSCLC. For the same compound, the growth in the test on SN12C renal was 76.2%; in the test with UO-31 renal, 51%; in the test with TK-10 renal, 91.3%; in the test on ACHN renal, 61.6%; with CAKI-1 renal it was 87.2%; in the test on A498 renal, 59.4%. Further, the growth was 45.7% in the test with CCRF-CEM leukemia and 40.7% with MOLT-4 leukemia.
